Data on 1 compound can be found in ChEMBL document CHEMBL1961873, “Compounds: GSK PKIS; Assays: Nanosyn kinase panel” (2012).

Assay [1] addresses Sphingosine kinase 1 (Homo sapiens) (UniProt Q9NYA1). The conditions noted are these: at 1 µM.
Assay [2] has as its target T1, Sphingosine kinase 2 (Homo sapiens) (UniProt Q9NRA0).
T1 sequence (whole entry): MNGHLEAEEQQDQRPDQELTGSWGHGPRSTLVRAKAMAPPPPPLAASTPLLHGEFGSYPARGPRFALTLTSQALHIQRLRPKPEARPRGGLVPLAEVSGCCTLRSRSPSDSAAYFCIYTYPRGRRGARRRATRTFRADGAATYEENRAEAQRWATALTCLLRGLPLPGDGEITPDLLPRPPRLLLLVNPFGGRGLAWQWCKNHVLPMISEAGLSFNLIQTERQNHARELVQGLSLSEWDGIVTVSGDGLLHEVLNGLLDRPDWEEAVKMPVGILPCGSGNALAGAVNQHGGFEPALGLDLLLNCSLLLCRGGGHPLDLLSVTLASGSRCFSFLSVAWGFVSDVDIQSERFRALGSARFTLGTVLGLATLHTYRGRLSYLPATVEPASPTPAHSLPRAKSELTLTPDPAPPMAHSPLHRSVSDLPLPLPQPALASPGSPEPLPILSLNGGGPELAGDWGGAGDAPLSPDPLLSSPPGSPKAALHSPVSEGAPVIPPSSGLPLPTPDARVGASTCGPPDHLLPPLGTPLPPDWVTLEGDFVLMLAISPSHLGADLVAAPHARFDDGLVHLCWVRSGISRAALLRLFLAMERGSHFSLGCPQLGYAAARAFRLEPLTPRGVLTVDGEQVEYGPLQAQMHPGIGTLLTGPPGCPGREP
As to conditions: at 0.1 µM.

The target in assay [3] is T1, Sphingosine kinase 2 (Homo sapiens). As to conditions: at 1 µM.
The target of assay [4] is Casein kinase II subunit alpha (Homo sapiens) (UniProt P68400). As to conditions: at 0.1 µM.
Chain of Casein kinase II subunit alpha (Homo sapiens) (P68400 whole entry, looked up): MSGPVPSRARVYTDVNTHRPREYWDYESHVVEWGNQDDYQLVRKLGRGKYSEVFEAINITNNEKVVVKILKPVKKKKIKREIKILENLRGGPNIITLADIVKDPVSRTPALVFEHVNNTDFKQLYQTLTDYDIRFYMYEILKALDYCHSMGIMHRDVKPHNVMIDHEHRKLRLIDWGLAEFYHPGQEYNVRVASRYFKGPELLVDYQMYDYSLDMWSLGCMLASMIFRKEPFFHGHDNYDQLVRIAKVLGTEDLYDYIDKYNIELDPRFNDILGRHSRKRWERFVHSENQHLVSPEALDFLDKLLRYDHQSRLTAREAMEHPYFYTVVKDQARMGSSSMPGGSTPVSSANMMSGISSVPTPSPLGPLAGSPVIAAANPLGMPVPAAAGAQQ
Assay [5] shares this target. As to conditions: at 1 µM.
For assay [6], the target named is T2, Inhibitor of nuclear factor kappa-B kinase subunit alpha (Homo sapiens) (UniProt O15111).
T2 sequence (whole entry): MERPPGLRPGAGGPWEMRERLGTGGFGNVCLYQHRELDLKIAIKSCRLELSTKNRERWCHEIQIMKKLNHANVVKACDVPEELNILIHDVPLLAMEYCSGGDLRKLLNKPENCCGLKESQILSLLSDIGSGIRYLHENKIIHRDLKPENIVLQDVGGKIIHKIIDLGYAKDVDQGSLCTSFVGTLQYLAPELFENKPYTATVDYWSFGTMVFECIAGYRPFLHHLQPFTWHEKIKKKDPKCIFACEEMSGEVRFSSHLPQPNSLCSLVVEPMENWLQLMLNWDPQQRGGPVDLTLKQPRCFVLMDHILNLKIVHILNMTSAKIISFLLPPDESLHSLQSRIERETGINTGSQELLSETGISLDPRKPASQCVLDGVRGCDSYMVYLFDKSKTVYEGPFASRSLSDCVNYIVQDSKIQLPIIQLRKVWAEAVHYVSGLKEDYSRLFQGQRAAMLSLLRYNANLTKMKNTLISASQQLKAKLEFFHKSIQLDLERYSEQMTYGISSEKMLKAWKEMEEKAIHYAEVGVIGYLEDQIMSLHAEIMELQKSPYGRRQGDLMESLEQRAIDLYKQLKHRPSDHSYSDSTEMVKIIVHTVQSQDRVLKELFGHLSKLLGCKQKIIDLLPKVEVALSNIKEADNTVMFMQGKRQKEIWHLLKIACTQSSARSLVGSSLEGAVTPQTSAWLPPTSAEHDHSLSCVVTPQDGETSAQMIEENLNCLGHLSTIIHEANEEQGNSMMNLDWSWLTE
As to conditions: at 0.1 µM.

Assay [7] addresses T2, Inhibitor of nuclear factor kappa-B kinase subunit alpha (Homo sapiens). The conditions noted are these: at 1 µM.
Assay [8] has as its target T3, Inhibitor of nuclear factor kappa-B kinase subunit beta (Homo sapiens) (UniProt O14920).
T3 sequence (whole entry): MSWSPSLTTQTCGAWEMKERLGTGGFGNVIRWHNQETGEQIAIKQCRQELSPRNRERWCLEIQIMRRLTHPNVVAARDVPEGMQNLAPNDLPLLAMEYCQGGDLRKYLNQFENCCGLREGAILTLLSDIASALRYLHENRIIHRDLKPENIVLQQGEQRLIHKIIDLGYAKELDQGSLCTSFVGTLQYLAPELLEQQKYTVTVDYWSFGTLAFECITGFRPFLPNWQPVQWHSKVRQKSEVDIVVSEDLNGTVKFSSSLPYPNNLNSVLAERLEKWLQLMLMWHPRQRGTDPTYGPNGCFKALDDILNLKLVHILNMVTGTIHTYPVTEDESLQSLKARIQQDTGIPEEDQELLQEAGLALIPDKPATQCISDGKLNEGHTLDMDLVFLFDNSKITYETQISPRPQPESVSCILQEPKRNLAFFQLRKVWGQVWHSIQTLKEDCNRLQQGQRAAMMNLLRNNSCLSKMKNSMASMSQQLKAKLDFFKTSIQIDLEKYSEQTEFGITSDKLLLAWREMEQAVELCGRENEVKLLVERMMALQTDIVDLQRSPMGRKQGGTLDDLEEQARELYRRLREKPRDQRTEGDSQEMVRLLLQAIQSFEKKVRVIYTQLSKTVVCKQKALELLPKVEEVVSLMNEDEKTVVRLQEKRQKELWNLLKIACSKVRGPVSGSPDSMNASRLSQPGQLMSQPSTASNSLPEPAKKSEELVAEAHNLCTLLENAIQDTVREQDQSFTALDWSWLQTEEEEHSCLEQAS
The conditions noted are these: at 0.1 µM.

For assay [9], the target named is T3, Inhibitor of nuclear factor kappa-B kinase subunit beta (Homo sapiens). As to conditions: at 1 µM.
Assay [10] has as its target T4, Inhibitor of nuclear factor kappa-B kinase subunit epsilon (Homo sapiens) (UniProt Q14164).
T4 sequence (whole entry): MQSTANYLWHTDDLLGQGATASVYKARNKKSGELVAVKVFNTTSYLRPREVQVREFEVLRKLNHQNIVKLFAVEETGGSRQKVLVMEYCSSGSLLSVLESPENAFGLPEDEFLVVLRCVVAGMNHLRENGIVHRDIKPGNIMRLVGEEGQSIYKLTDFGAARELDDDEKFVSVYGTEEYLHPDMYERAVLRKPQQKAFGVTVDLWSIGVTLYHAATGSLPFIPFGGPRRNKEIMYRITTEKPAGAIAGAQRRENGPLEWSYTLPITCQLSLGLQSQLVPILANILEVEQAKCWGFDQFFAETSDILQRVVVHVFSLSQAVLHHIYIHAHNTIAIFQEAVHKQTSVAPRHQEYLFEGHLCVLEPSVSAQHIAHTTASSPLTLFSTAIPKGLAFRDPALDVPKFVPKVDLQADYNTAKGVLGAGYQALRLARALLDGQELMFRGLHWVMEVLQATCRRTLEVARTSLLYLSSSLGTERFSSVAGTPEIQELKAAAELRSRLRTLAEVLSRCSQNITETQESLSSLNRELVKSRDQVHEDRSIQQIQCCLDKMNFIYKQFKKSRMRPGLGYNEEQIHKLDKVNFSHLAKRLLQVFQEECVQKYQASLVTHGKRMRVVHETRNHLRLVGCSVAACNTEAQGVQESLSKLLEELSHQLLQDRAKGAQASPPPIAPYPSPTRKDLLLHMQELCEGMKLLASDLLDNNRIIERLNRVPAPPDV
The conditions noted are these: at 0.1 µM.

Assay [11] deals with T4, Inhibitor of nuclear factor kappa-B kinase subunit epsilon (Homo sapiens). As to conditions: at 1 µM.
The target in assay [12] is T5, Serine/threonine-protein kinase Nek1 (Homo sapiens) (UniProt Q96PY6).
T5 sequence (whole entry): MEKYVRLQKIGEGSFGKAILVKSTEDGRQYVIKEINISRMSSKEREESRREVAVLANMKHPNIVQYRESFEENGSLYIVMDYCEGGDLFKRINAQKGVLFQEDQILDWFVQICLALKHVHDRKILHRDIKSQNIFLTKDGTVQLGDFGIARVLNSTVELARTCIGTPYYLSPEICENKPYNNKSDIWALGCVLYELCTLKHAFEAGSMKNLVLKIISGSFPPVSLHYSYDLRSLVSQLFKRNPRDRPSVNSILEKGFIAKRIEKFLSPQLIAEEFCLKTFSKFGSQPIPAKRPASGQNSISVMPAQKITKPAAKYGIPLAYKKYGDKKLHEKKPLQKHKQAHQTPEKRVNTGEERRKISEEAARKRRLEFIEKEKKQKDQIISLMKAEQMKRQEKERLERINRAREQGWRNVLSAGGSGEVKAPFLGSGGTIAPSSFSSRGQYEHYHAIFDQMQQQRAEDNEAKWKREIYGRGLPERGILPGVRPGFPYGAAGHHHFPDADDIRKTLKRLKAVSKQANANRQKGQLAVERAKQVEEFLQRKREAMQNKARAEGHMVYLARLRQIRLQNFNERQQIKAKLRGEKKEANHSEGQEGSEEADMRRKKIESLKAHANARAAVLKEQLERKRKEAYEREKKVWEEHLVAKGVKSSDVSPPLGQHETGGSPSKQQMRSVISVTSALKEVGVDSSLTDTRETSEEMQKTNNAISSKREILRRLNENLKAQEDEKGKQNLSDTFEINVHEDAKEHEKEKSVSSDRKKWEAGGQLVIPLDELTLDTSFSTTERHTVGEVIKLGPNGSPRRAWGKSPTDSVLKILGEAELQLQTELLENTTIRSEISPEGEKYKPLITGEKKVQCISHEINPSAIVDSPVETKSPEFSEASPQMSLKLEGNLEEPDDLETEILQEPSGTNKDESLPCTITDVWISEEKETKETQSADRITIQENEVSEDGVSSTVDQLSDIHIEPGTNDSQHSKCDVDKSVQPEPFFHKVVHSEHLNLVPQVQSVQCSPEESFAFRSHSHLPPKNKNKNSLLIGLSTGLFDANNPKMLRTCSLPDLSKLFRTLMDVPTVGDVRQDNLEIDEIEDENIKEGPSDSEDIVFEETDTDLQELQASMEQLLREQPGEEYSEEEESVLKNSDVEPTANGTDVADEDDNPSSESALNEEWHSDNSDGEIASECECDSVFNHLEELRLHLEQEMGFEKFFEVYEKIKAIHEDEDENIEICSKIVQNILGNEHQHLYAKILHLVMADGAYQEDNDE
The conditions noted are these: at 0.1 µM.

Assay [13] concerns the target T5, Serine/threonine-protein kinase Nek1 (Homo sapiens). The conditions noted are these: at 1 µM.
For assay [14], the target named is T6, Serine/threonine-protein kinase Nek2 (Homo sapiens) (UniProt P51955).
T6 sequence (whole entry): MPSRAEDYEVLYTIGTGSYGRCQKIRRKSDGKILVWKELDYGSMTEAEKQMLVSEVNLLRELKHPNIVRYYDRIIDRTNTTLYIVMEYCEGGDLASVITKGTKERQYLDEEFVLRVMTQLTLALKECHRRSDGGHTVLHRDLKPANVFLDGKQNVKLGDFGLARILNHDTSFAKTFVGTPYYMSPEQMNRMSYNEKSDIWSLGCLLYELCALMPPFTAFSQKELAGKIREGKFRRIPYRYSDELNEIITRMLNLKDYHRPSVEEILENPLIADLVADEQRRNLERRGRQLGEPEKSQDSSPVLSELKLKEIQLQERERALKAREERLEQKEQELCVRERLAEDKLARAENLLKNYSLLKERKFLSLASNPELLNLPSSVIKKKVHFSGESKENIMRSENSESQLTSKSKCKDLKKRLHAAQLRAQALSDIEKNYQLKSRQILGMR
As to conditions: at 0.1 µM.

Assay [15] deals with T6, Serine/threonine-protein kinase Nek2 (Homo sapiens). As to conditions: at 1 µM.
Assay [16] concerns the target Serine/threonine-protein kinase Nek6 (Homo sapiens) (UniProt Q9HC98). The conditions noted are these: at 0.1 µM.
The target is the same in assay [17]. The conditions noted are these: at 1 µM.
The target in assay [18] is Serine/threonine-protein kinase Nek7 (Homo sapiens) (UniProt Q8TDX7). As to conditions: at 0.1 µM.
Chain of Serine/threonine-protein kinase Nek7 (Homo sapiens) (Q8TDX7 whole entry, looked up): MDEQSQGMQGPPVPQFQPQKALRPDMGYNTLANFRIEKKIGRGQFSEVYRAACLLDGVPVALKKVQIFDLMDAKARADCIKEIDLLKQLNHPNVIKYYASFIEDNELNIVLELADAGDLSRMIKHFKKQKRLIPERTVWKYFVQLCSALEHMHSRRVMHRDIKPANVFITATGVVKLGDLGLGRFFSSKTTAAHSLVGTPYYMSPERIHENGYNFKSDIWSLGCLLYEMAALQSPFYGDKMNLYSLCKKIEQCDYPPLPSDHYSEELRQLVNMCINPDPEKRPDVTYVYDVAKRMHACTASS
For assay [19] the target is unchanged. The conditions noted are these: at 1 µM.
In assay [20] the target is T7, Serine/threonine-protein kinase Nek9 (Homo sapiens) (UniProt Q8TD19).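 Also: reported value is the mean percent inhibition of NEK9.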
T7 sequence (whole entry): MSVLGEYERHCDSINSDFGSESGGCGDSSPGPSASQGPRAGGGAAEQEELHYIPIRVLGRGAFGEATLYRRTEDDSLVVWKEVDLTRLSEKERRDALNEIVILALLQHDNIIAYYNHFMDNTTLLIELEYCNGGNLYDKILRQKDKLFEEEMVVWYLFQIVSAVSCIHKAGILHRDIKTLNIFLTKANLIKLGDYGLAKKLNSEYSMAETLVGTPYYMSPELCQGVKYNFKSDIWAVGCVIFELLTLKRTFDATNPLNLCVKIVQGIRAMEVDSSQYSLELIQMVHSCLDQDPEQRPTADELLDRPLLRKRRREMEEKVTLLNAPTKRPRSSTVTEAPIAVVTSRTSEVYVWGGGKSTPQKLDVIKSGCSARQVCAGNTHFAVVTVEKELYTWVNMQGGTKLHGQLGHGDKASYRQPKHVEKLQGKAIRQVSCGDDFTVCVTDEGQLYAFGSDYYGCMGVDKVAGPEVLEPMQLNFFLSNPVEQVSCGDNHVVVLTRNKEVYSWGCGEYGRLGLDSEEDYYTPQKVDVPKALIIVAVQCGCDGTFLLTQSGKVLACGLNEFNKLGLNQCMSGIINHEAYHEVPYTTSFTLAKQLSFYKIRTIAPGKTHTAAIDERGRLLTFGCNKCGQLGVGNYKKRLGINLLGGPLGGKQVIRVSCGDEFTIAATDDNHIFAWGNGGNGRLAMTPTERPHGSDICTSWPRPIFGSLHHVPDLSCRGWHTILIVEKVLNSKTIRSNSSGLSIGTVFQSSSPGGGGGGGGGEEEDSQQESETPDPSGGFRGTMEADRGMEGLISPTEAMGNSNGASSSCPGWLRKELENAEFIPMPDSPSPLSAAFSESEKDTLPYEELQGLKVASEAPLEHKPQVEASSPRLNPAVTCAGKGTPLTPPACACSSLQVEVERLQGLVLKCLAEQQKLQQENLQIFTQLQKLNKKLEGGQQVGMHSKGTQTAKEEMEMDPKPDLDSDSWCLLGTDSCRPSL
As to conditions: at 0.1 µM.

Chain of Serine/threonine-protein kinase Nek6 (Homo sapiens) (Q9HC98 whole entry): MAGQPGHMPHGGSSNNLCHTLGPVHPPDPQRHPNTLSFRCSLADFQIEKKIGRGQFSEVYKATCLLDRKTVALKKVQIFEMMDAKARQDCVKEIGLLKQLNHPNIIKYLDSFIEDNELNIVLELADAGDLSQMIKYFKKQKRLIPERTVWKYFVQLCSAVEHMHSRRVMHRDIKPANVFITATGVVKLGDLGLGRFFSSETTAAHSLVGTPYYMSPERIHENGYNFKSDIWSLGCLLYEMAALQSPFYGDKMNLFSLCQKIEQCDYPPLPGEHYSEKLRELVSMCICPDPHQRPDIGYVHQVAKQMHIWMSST
Chain of Sphingosine kinase 1 (Homo sapiens) (Q9NYA1 whole entry): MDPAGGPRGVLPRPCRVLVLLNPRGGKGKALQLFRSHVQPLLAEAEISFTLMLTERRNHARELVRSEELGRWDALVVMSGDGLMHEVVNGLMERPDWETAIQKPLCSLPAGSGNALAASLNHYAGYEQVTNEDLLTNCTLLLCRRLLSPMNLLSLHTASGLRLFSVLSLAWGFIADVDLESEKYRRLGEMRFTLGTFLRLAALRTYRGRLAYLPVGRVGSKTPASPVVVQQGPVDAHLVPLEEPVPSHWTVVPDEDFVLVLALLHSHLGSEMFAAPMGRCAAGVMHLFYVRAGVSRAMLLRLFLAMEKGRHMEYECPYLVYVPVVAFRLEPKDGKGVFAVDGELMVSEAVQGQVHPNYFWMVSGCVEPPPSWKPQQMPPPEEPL

By inhibition is commonly meant the drop in the measured response relative to a control, in per cent. As to `CN(C)CCCNc1nccc(-c2c(-c3ccc(F)cc3)nn3cc(C(F)(F)F)ccc23)n1`, the inhibition in assay [1] is -2.46%; in assay [2] it was -0.03%; in [3] it was -0.25%; in assay [4] it was 1.85%; in [5], 6.47%; in assay [6], 4.46%. Also, the inhibition in [7] was -1.7%; in assay [8], 1.56%; in assay [9], 0%; in [10], 2.49%; in [11], 1.28%; in [12], 2.23%. Further, the inhibition in assay [13] was 4.09%; in assay [14], 1.87%; in assay [15], 1.49%; in assay [16], 1.82%; in [17], -1.46%; in assay [18], 2.85%. Also, the inhibition in [19] was found to be 1.37%; in [20], 5.9%.
